The structures appear in SMILES notation. Activity calls are given as the source filed them. Rule for the calls: active = hit-call score of the fitted dose curve at least 0.9, where 1 is the maximum; inactive = score below 0.9.

Chain of Estrogen receptor (Homo sapiens) (P03372 whole entry, looked up): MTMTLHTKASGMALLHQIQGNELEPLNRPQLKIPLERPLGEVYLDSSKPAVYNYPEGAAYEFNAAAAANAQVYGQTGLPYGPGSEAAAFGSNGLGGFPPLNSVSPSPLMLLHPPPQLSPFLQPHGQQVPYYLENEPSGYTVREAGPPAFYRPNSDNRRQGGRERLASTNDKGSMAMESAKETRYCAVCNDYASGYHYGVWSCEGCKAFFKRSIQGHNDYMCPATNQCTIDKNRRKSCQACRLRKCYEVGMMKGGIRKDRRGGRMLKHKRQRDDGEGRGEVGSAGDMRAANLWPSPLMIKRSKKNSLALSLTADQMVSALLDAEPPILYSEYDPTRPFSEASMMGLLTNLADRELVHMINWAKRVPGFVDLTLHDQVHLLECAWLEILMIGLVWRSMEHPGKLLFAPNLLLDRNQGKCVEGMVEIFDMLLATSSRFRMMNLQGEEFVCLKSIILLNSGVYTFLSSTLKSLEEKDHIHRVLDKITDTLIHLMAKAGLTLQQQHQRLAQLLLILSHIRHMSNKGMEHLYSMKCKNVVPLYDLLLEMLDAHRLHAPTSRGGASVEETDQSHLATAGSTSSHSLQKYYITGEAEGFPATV

The assay concerns the target Estrogen receptor (Homo sapiens) (UniProt P03372). Put plainly: OT_ERa_GFPERaERE_0480: Odyssey Thera (OT) 8-hour HeLa Transcription Induction Assay for Estrogen Receptor (AID 2283381). On the procedure:
OT_ERa_GFPERaERE_0480 is a cell-based, single-readout assay that uses HeLa, a human cervix cell line, with measurements taken at 8 hours after chemical dosing in a 384-well plate.OT_ERa_GFPERaERE_0480 is one of one assay component(s) measured or calculated from the OT_ERa_GFPERaERE_0480 assay. It is designed to make measurements of fluorescent protein induction, a form of inducible reporter, as detected with optical microscopy: fluorescence microscopy signals by Microscopy technology.Data from the assay component OT_ERa_GFPERaERE_0480 was analyzed into 1 assay endpoint. This assay endpoint, OT_ERa_EREGFP_0480, was analyzed in the positive analysis fitting direction relative to DMSO as the negative control and baseline of activity. Using a type of inducible reporter, measures of receptor for gain-of-signal activity can be used to understand the reporter gene at the pathway-level as they relate to the gene ESR1. Furthermore, this assay endpoint can be referred to as a primary readout, because the performed assay has only produced 1 assay endpoint. To generalize the intended target to other relatable targets, this assay endpoint is annotated to the nuclear receptor intended target family, where the subfamily is steroidal.
All assay endpoints are quantified using high content image analysis algorithms.
`COC(=O)c1sccc1S(=O)(=O)NC(=O)Nc1nc(C)nc(OC)n1`: the molecule was called inactive.

Consider `CC(C)OC(=O)Nc1ccccc1`, for which the molecule was classed as inactive.

For the molecule `C=C(C)C#N`, the result was inactive.

Usually AC50 stands for the concentration at which the activity in the assay is half-maximal. Take `Clc1ccc(COC(Cn2ccnc2)c2ccc(Cl)cc2Cl)cc1` (stereo not given): the AC50 is 63.8 µM (active).

In the case of `O=C(NCO)NCO`, the molecule was called inactive.

On to `CC(C)(c1ccccc1)c1ccc(O)c(C(C)(C)c2ccccc2)c1`, for which the molecule was classed as inactive.

For the molecule `OCc1ccco1`, the molecule was classed as inactive.

For the molecule `Cl/C=C\C[N+]12CN3CN(CN(C3)C1)C2`, the AC50 was 82.2 µM (active).

In the case of `O=[N+]([O-])c1ccc(O)c([N+](=O)[O-])c1`, the molecule was classed as inactive.

As to `CCC1(c2ccc(N)cc2)CCC(=O)NC1=O` (stereo not given), the molecule was classed as inactive.

Take `OCC(O)CCl` (stereo not given): the outcome was inactive.

Consider `Clc1nc(Cl)nc(Cl)n1`, for which the result was inactive.

`COc1ccc(C=O)cc1`: the result was inactive.

On to `CC(C)(C)c1cc(O)ccc1O`, for which the molecule was classed as inactive.

In the case of `CCOC(=O)Nc1cccc(OC(=O)Nc2ccccc2)c1`, the molecule was called inactive.

For `C1CCC(NC2CCCCC2)CC1`, the call was inactive.

In the case of `ClC1(Cl)C2(Cl)C3(Cl)C4(Cl)C(Cl)(Cl)C5(Cl)C3(Cl)C1(Cl)C5(Cl)C24Cl` (stereo not given), the molecule was called inactive.

Consider `C=CC#N`, for which the molecule was classed as inactive.

With `CCC[CH2][Sn]([CH2]CCC)([CH2]CCC)[O]C(=O)c1ccccc1`, the molecule was classed as inactive.

For the molecule `O=C1C(Cl)=C(Cl)C(=O)c2ccccc21`, the result was inactive.

As for `CCOP(=S)(OCC)Oc1nc(Cl)c(Cl)cc1Cl`, the call was inactive.

Take `Cc1ccc(N)cc1Cl`: the call was inactive.

On to `CNC(=O)O/N=C/C(C)(C)S(C)=O` (stereo not given), for which the result was inactive.

For `CCC[CH2][Sn]([Cl])([Cl])[Cl]`, the molecule was classed as inactive.

For the molecule `Fc1ccc(C2(Cn3cncn3)OC2c2ccccc2Cl)cc1` (stereo not given), the molecule was called inactive.

Take `Cc1ccccc1C(=O)Nc1cccc(OC(C)C)c1`: the result was inactive.

Regarding `CC(=O)c1cc(C(C)(C)C)cc2c1CCC2(C)C`, the outcome was inactive.

Regarding `CC1(C)Cc2cccc(O)c2O1`, the molecule was classed as inactive.

Turning to `COP(=S)(OC)Oc1ccc(Sc2ccc(OP(=S)(OC)OC)cc2)cc1`, the molecule was classed as inactive.

For the molecule `COP(=O)(OC)O/C(=C\Cl)c1cc(Cl)c(Cl)cc1Cl`, the molecule was classed as inactive.

As for `CC(C#N)CCC#N` (stereo not given), the molecule was classed as inactive.

As for `Cl/C=C/Cl`, the call was inactive.

As to `Cc1ccc2ccccc2c1C`, the molecule was classed as inactive.

`CC(C)(OO)c1ccccc1`: the half-maximal activity concentration (AC50) is 35.3 µM (active).

With `NC(=O)O`, the result was inactive.

For `[O-][Cl+2]([O-])O`, the call was inactive.

`CC1(C)CCC(Cc2ccc(Cl)cc2)C1(O)Cn1cncn1` (stereo not given): the call was inactive.

As for `COc1cc(OC)nc(NC(=O)NS(=O)(=O)c2ncccc2C(=O)N(C)C)n1`, the outcome was inactive.

Take `ClC(Cl)=C(Cl)C(Cl)=C(Cl)Cl`: the outcome was inactive.

As to `CC(C)C1CCC(Cc2ccc(Cl)cc2)C1(O)Cn1cncn1` (stereo not given), the molecule was called inactive.

The values are drawn from PubChem BioAssay (EPA / NIEHS).
